Screening results from PubChem BioAssay.
A selection: hits, their analogues and other compounds. The true share with any hit is near 3.9%.
Vc quorum ag-1 = inducers of Vibrio cholerae quorum light production without autoinducers; V. cholerae BH1578 lux reporter, luminescence, 6 h; activation, % at 18.7 µM; 0.16% of 350,000 active; in the data active = activation mostly above about 9.7%, no sharp cut-off
GDH-TPI counter = GDH-TPI coupled enzyme inhibition counter-screen; GDH-TPI coupled enzyme counterscreen, NADH absorbance; inhibition, % at 4.8 µM; 1.2% of 360,000 active;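 also: 0% = DMSO wells and 100% = wells lacking the enzyme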
Mtb FBA inh = Mtb fructose-bisphosphate aldolase inhibition; 2.3% of 360,000 active; P9WQA3; inhibition, % at 1 µM; purified M. tuberculosis FBA, fluorescence read-out; in the data active = inhibition above about 27%;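 also: 0% = vehicle and 100% = reference inhibitor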
Target sequence (P9WQA3 whole entry, looked up): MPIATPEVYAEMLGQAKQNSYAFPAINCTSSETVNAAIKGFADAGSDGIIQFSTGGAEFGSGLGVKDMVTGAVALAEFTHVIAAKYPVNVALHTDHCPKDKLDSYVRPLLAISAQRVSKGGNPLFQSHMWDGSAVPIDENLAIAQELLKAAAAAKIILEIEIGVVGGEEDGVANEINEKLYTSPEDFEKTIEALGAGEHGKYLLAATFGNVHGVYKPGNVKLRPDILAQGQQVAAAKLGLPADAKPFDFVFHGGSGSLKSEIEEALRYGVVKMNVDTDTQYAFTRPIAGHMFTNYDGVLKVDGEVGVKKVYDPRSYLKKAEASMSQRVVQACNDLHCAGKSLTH
CCHFV vOTU inh = CCHFV vOTU protease inhibition. inhibition, % at 11.5 µM. Pep-AMC fluorescence. 0.55% of 370,000 active; also: 0% = vehicle wells with enzyme and 100% = no enzyme wells
Vc quorum ag-2 = induces V. cholerae light production without autoinducers; activation, % at 50 µM; V. cholerae BH1578 lux reporter, luminescence, 6 h; 620 tested, under 10 active; shares compounds with Vc quorum ag-1; call rule not given here
HeLa 24h tox = cytotoxicity in HeLa cells at 24 hours | HeLa viability, CellTiter-Glo ATP luminescence | shares compounds with Vc quorum ag-1 | activity change, negative = cytotoxicity, % at 35 µM | 25 tested, under 10 active;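 active = signal drop with fitted half-maximal concentration at or below twice the highest valid dose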
* = called active by the depositor; i = inactive; nt = no result given; + = active, no number. Rule as the data show it, unless noted: active = inhibition above about 30%; inactive = the rest.

SMILES | Vc quorum ag-1 | GDH-TPI counter | Mtb FBA inh | CCHFV vOTU inh | Vc quorum ag-2 | others
CCC(C)NS(=O)(=O)c1ccc(S(=O)(=O)Nc2cc3c(cc2C(C)=O)OCO3)cc1 (stereo not drawn) | 22* | 15 | 0 | -12 | 0
CC(C)C(NC(=O)c1ccc(S(=O)(=O)N2CCOCC2)cc1)c1nc2ccccc2[nH]1 (stereo not drawn) | 14 | -6 | -2 | -9 | 0
CC1CCc2nn(CC(=O)NC3CCCC3)cc2C1 (stereo not drawn) | + | 10 | 1 | -3 | i
COc1ccc(CCNC(=O)COc2ncnc3cc([N+](=O)[O-])ccc23)cc1 | -2 | 10 | -2 | 6 | nt
CCc1sc(N(C(=O)Cc2ccccc2)c2cccc(F)c2)nc1-c1ccc(C)cc1 | 12 | 13 | 3 | -9 | 0
Cn1c(-c2c(N)n(CCc3ccccc3)c3nc4ccccc4nc23)nc2ccccc21 | 0 | 0 | 7 | nt | nt
O=C(COC(=O)c1cccs1)Nc1cccc(S(=O)(=O)N2CCOCC2)c1 | i | -5 | 3 | 1 | nt
Cc1[nH]c2ccccc2c1SCC(=O)N1CCCc2ccccc21 | 0 | -10 | -1 | 0 | nt
CC1(NC(=O)C23CC4CC(CC(C4)C2)C3)CCS(=O)(=O)C1 (stereo not drawn) | 17* | -10 | 1 | -5 | 0
Cc1ccc(N2CC(C(=O)Nc3ccccc3C(=O)N3CCOCC3)CC2=O)cc1 (stereo not drawn) | 0 | -2 | 3 | 19 | nt
Cc1ccc(C)c(OCCC(=O)OCC(=O)NC2CC2)c1 | 27 | -1 | 0 | 4 | 0
CCCn1nnnc1NCc1ccccc1Cl | i | -2 | -1 | -6 | nt | HeLa 24h tox=2
CC(=O)c1cc2c(cc1NC(=O)Cc1c(C)noc1C)OCO2 | 22* | 9 | 3 | -4 | 1
CN1CCN(c2ccc(S(=O)(=O)N3CCCCC3)cc2NC(=O)c2ccc3ccccc3c2)CC1 | 0 | 8 | 2 | -4 | nt
COc1ccccc1NC(=O)c1cc2ccc(O)cc2o/c1=N\O | -1 | 13 | 7 | -4 | nt
CCCCOC(=O)n1c(=O)oc2ccccc21 | 231* | -1 | -9 | 15 | 118
Cc1cccc(OCC(=O)NCC(c2cccs2)N2CCOCC2)c1 (stereo not drawn) | i | 0 | -2 | -6 | nt
CCCCN1C(=O)C(O)(CC(=O)c2ccccn2)c2ccccc21 (stereo not drawn) | 44* | 7 | 4 | 5 | 200
CCN(CC(=O)Nc1c(F)cccc1F)C(=O)c1ccc(C)c(S(=O)(=O)N2CCCCC2)c1 | 2 | 1 | 0 | nt | 0
CCOP(=O)(c1ccc(N(C)C)cc1)C(O)c1cccnc1 (stereo not drawn) | 1 | 2 | 0 | 4 | nt
COC(=O)[C@@]12C[C@@H](CC(=O)N3CCN(C(=O)c4ccco4)CC3)C(=O)N(CCc3ccc(OC)c(OC)c3)C1=CCC(C)(C)C2 | nt | nt | nt | 1 | nt
C[C@H](CO)N1C[C@H](C)[C@@H](CN(C)S(=O)(=O)c2ccccc2)Oc2c(NC(=O)Nc3ccc4c(c3)OCO4)cccc2C1=O | 109* | 11 | 3 | -8 | 11
CCN1C(=O)CS/C1=N\S(=O)(=O)c1ccccc1 | 0 | 2 | 3 | -9 | nt
Cc1cc(C)cc(NC(=O)C(NCCN2CCOCC2)c2ccccc2)c1 (stereo not drawn) | i | -11 | 2 | 4 | nt
Cc1nc(-c2ccccc2)sc1C(=O)O | i | -2 | 4 | 9 | nt
SMILES | Vc quorum ag-1 | GDH-TPI counter | Mtb FBA inh | CCHFV vOTU inh | Vc quorum ag-2 | others
CC(=O)c1cccc(CN2CCC(CO)(CCCc3ccccc3)CC2)c1 | 0 | 11 | 139* | -3 | nt
COc1ccc(OC)c(N)c1 | 3 | 9 | -1 | 3 | nt
CC(C)(C)N/N=C/c1cc(Cl)cc([N+](=O)[O-])c1O | 0 | 9 | -5 | 11 | nt
O=C(Cc1ccc(-c2ccccc2)cc1)NC1CCCC1 | nt | 0 | -7 | 17 | nt | HeLa 24h tox=-14
CCCCCc1c(C)nc(N2CCc3ccccc3C2)[nH]c1=O | 25* | -7 | 0 | 2 | 15
CCOc1ccc(-c2c(C(=O)N/N=C/c3ccoc3)nnn2-c2nonc2N)cc1 | 0 | 0 | 2 | 14 | nt
C[C@H](NC(=O)c1ccco1)C(=O)Nc1ccc(S(=O)(=O)N2CCCC2)cc1 | 14 | 15 | -7 | 12 | 18
CCc1ccc(C(=O)Nc2nnnn2CC)cc1 | nt | nt | nt | nt | nt | HeLa 24h tox=-5
Cc1ccc(Cn2c(SCC(C)C)nc3c2c(=O)[nH]c(=O)n3C)cc1 | 25* | 3 | 0 | 4 | 2
CCCn1nnnc1NCc1ccc(N(C)C)cc1 | nt | 5 | 4 | 10 | i
CC1=C(C(=O)N2CCN(c3cc(C)ccc3C)CC2)C2(CCCCC2)OC1=O | 0 | 5 | 4 | -6 | nt
CC(C)(C)c1nc(N2CCN(C(=O)c3ccco3)CC2)c2nnn(Cc3ccccc3)c2n1 | 17* | -13 | -5 | 1 | 0
CC(=O)Nc1ccc(NC(=O)c2ccccc2C)cc1 | 257* | 0 | 0 | -11 | 0
CC(C)NC(=O)c1ccc(-c2cccc(C(F)(F)F)c2)o1 | 33* | -2 | 7 | -5 | 0
Cc1cc(C(=O)CSc2nnc(-c3ccco3)o2)c(C)n1CC1COc2ccccc2O1 (stereo not drawn) | 18 | -2 | 0 | 8 | 1
Cn1cccc1C(=O)OCc1cc(-c2ccco2)on1 | 31* | 3 | -2 | 4 | 39
O=C(NCCC(=O)N1CCCCC1)c1ccc(Br)cc1 | 11 | 0 | 1 | 12 | 6
COCc1[nH]nc2c1C1(CCC3(CC1)OCCO3)C(C#N)=C(N)O2 | 17* | 2 | 2 | -3 | 0
CCCn1nnnc1NCc1ccc(C(C)C)cc1 | nt | 1 | 0 | 4 | i | HeLa 24h tox=6
Cc1cc(NC(=O)C2CCCN2C(=O)Nc2cccc(Cl)c2)ccc1-n1cnnn1 (stereo not drawn) | -1 | -2 | -1 | 14 | nt
CCn1nc(NC(=O)c2ccco2)c2cc3ccccc3nc21 | 40* | 19 | 9 | -17 | 216
CCN(C(=O)/C=C/c1ccc(OC)cc1)C1CCCCC1 | 0 | 11 | -1 | -4 | nt
O=C1CC2c3ccccc3CCN2C(=O)CN1Cc1ccccc1 (stereo not drawn) | nt | nt | 2 | 5 | nt
CN(C(=O)Cn1cc(C(F)(F)F)cc(Cl)c1=O)C1CCS(=O)(=O)C1 (stereo not drawn) | 14 | 5 | -2 | 20 | 1
CCc1nnc(NC(=O)C2CC(=O)N(c3ccc(C)cc3)C2)s1 (stereo not drawn) | 12 | 0 | -5 | 4 | 0
SMILES | Vc quorum ag-1 | GDH-TPI counter | Mtb FBA inh | CCHFV vOTU inh | Vc quorum ag-2 | others
CCOc1ccc(N2CC(C(=O)Nc3nnc(Cc4ccc(OC)c(OC)c4)s3)CC2=O)cc1 (stereo not drawn) | 0 | -2 | -2 | -4 | nt
COc1cc(C(C)=O)ccc1COc1ccc(C(=O)OCC(=O)NC(C)(C)C)cc1OC | 0 | -3 | 3 | -3 | nt
CCn1c(SCC(=O)Nc2ccc3c(c2)OCCO3)nnc1-c1ccccn1 | 12 | 3 | 1 | -2 | 0
CCCOc1ccccc1C1C(C(=O)OC)=CN(C(C)C)C=C1C(=O)OC | -1 | 13 | 165* | -143 | nt
COC(=O)C1=CN(CC2CCCO2)C=C(C(=O)OC)C1c1cccc(O)c1 (stereo not drawn) | 0 | 3 | 196* | -238 | nt
Cc1cc(C)n2cc(COc3ccc4ccccc4c3)nc2n1 | + | -3 | 1 | -11 | 287
C=CCn1c(NC(=O)c2ccc(C)cc2)c(C#N)sc1=N | 0 | 6 | -2 | 13 | nt
